PubChem BioAssay (NCI)
About 83,000 compounds went through this panel and 20% of them were active in at least one assay; those are over-represented in the sample as a whole.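 Results are percent growth after 48 hours of single-concentration exposure. 100 means growth as in untreated cells, lower positive values show inhibition; negative values down to -100 show cell death.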 Unmarked numbers belong to inactive results. Activity calls are given as the source filed them.

Test system: UO-31 renal
Assay: NCI-60 one-dose screen, 48 h (100 = growth as untreated, 0 = no growth, -100 = all killed)
Conditions: 10 µM
Protocol: Growth inhibition of the UO-31 human tumor cell line is measured as a screen for anti-cancer activity. Cells are grown in 96 well plates and exposed to the test compound for 48 hours. Compounds are tested at a single concentration, which is 10^-5 M for most compounds. The reported endpoint is percent growth (GI% or GIPRCNT), where numbers from 0 - 100% represent growth inhibition, and numbers from -100% - 0 represent cell death. For example, a value of 40 represents 60% growth inhibition. A value of 0 means no net growth occurred over the course of the experiment. A value of -40 indicates 40% of cells at the beginning of the experiment died by the end of the experiment. A value of -100 means all cells are dead at the end of the experiment.
NCI-60 Human Tumor Cell Lines Screen was performed using the standard one-dose NCI protocol, which is described in more detail at https://dtp.cancer.gov/discovery_development/nci-60/default.htm.
Compounds with GIPRCNT values below 10 were considered active. Activity score was based on GIPRCNT using the following formula: […]
Score is 0 for GIPRCNT values of 100 or above, 50 for GIPRCNT values of 0, and 100 for GIPRCNT values of -100.

| SMILES | growth |
| --- | --- |
| COc1cc2cc(Oc3ccc(NC(=O)c4cc(C(F)(F)F)cc(C(F)(F)F)c4)cc3)c(C)nc2cc1OC | 30.9% |
| CCN1C(=O)CC(SC2CC(=O)N(CC)C2=O)C1=O (stereo not given) | 80.2% |
| CCN1CCN(CCC(=O)Nc2cccc(-n3cc(-c4ccncc4)c(-c4ccc(Cl)c(OC)c4)n3)c2)CC1 | 34.6% |
| COc1cc(-c2csc(NC(=O)Nc3cc(C(F)(F)F)cc(C(F)(F)F)c3)n2)cc(OC)c1OC | 7.12% (active) |
| CCCC1(CN2c3ccccc3Sc3ccc(Cl)cc32)CCN(CC)C1 (stereo not given) | -1.01% (active) |
| c1ccc(CSc2ncccc2-c2nnc(SCCN3CCOCC3)o2)cc1 | 89.4% |
| CC[C@@H](C(=O)[C@H](C)[C@H](O)[C@@H](C)[C@H]1O[C@H]([C@@H](CC)C(=O)N(CC)CC)CC[C@H]1C)C1O[C@]2(C=C[C@@H](O)[C@]3(CC[C@@](C)([C@H]4CC[C@](O)(CC)[C@H](C)O4)O3)O2)[C@H](C)C[C@@H]1C (stereo not given in full) | -5.88% (active) |
| O=C(Nc1ccc2c(O)cc(S(=O)(=O)O)cc2c1)c1ccc([N+](=O)[O-])cc1 | 91.4% |
| CCOC(=O)c1cc(C(=O)c2cc(OC)cc(OC)c2)n2nc(C)ccc12 | 44.9% |
| CCN1CC(CCN2CCOCC2)C(C(c2ccccc2)c2ccccc2)C1=O (stereo not given) | 85.5% |
| NS(=O)(=O)c1ccc(N2N=C(c3ccccc3)CCC2=O)cc1 | 104% |
| Nc1ncc(-c2cnn(C3CCNCC3)c2)cc1-c1nc2ccccc2o1 | -17.7% (active) |
| CC1=CC2C(C(O)CC3(C)C2CC(C)C32OCOC23COCO3)C2(C)C/C(=C/O)C(=O)C=C12 (stereo not given) | 10.5% |
| COc1cc(-c2nn(-c3ccc(NC(=O)NCCNS(=O)(=O)c4ccc(F)cc4)cc3)cc2-c2ccncc2)ccc1Cl | 31.5% |
| COc1cc(/C=C2\CCCC3=C2N=C2SC(C)=CN2C3c2cc(OC)c(OC)c(OC)c2)cc(OC)c1OC (stereo not given) | -37.2% (active) |
| CC(C)(C)OC(=O)N1CCc2c(sc3ncnc(N/N=C/c4ccccc4Br)c23)C1 | 32.7% |
| C[C@]12CCC3c4ccc(O)cc4C[C@@H](CCCCCCCCCS(=O)CCCC(F)(F)C(F)(F)F)C3C1CC[C@@H]2O (stereo not given in full) | 62.7% |
| Nc1nc(-c2ccc(Cl)cc2)cc(-c2cc3ccccc3oc2=O)n1 | 69% |
| Cc1c2c[n+](C(C)C)ccc2c(C)c2c1[nH]c1ccccc12 | 72.1% |
| CCCCN(CCCC)C(=O)[C@H](CC)[C@@H]1CC[C@@H](C)[C@@H]([C@H](C)[C@@H](O)[C@@H](C)C(=O)[C@H](CC)C2O[C@]3(C=CC(=O)[C@]4(CC[C@@](C)([C@H]5CC[C@](O)(CC)[C@H](C)O5)O4)O3)[C@H](C)C[C@@H]2C)O1 (stereo not given in full) | 13.4% |

| SMILES | growth |
| --- | --- |
| COc1ccc(-c2cc(-c3ccc(Cl)cc3)nc(SCCCC(=O)NO)n2)cc1OC | -53.2% (active) |
| CC(=O)[C@@]12O[C@](C)(c3ccccc3)O[C@@H]1CC1C3CCC4=CC(=O)CC[C@]4(C)C3CC[C@@]12C (stereo not given in full) | 51.6% |
| CCCCCOC(=O)Nc1nc(=O)n(C2O[C@H](C)[C@@H](O)[C@H]2O)cc1F (stereo not given in full) | 82.1% |
| COc1ccc(-c2n[nH]nc2-c2cc(OC)c3c(c2OC)OCO3)cc1 | 51.1% |
| O=C(CCl)Nc1ccc(Cc2ccc(NC(=O)CCl)cc2)cc1 | 54.5% |
| O=C1c2ccccc2C(=O)N1CCCCNc1ccccc1 | 61.7% |
| CCN(CC)CCOc1cccc2c1C(=O)c1ccccc1C2=O | 62.2% |
| Cc1ccc(C(=O)C2C(=O)C3CCC2C3)cc1 (stereo not given) | 90.2% |
| C[C@@H](C[C@H](CCO)c1ccccc1)c1ccc2ccccc2c1 | -86% (active) |
| C=CCn1c(SCC(=O)Nc2ccc(C(=O)/C=C/c3ccc(Cl)cc3)cc2)nnc1-c1cc(-c2ccccc2)nc2ccccc12 | 35.4% |
| CC(C)c1cc(N=O)cc(C(C)C)c1O | 90.2% |
| CCCCN(CCCC)C(=O)[C@H](CC)[C@@H]1CC[C@@H](C)[C@@H]([C@H](C)[C@@H](O)[C@@H](C)C(=O)[C@H](CC)C2O[C@]3(C=C[C@@H](O)[C@]4(CC[C@@](C)([C@H]5CC[C@](O)(CC)[C@H](C)O5)O4)O3)[C@H](C)C[C@@H]2C)O1 (stereo not given in full) | -11.7% (active) |
| COc1cc(-c2ccc[nH]2)[nH]c1/C=C1\N=C(C)C(C(=O)NC(C)C)=C1C | -35% (active) |
| NS(=O)(=O)Oc1ccc(-c2ccc3sccc3c2)cc1 | 82.1% |
| COc1ccc(-c2onc(N)c2-c2cc(OC)c3c(c2)OCO3)cc1 | 55.2% |
| COc1ccc(C(=O)N/N=C/c2cc(C(F)(F)F)ccc2Cl)cc1 | 88.9% |
| CN(C)CCOc1ccccc1NC1=C(Cl)C(=O)C(Nc2ccccc2OCCN(C)C)=C(Cl)C1=O | 38.4% |
| COc1ccc2nc3cc(Cl)ccc3c(Nc3cc(CN4CCCC4)c(O)c(CN4CCCC4)c3)c2n1 | 18.9% |
| Cc1ccc(Cl)cc1NC(=O)CCl | 91.3% |
| N#Cc1c(-c2ccc(Cl)cc2)n(O)c2ccccc12 | 11% |
